“And” between values parts separate entries of the source, which are not always exact repeats. Equal entries are not always repeated. Results filed as inconclusive are left out. The source holds several records for some structures; these can differ, active in one and inactive in another. The source made the active and inactive calls. How the source made its calls, unless noted: active means hit-call score of the fitted dose curve at least 0.9, where 1 is the maximum; inactive means score below 0.9.
Legend:
[1] = CCTE_Shafer_MEA_dev_burst_rate: CCTE's Neural Network Formation Assay for Burst Rate, Shafer Lab (AID 2284042);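 on AC50: potency for loss of burst rate below DMSO control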
Outline: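 Exposure ran continuously over 12 days of network development in rat cortical cultures, with compound refreshed during full media changes on DIV 5 and 9. Single-electrode bursts per recording time, well-mean over active electrodes, trapezoidal AUC across days 5–12, fitted downward relative to DMSO.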

[2] = CCTE_Shafer_MEA_dev_bursting_electrodes_number: CCTE's Neural Network Formation Assay for Number of Bursting Electrodes, Shafer Lab (AID 2284043; active means hit-call score of the fitted dose curve at least 0.9, where 1 is the maximum;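 on AC50: potency is for loss of bursting electrodes relative to DMSO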)
Outline: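 Read-out is the per-well number of electrodes bursting at least once every 2 minutes, recorded on days 5, 7, 9 and 12 and collapsed by trapezoidal area under the curve. Cultures were primary rat cortical neurons on MEA plates, treated continuously from plating.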

[3] = CCTE_Shafer_MEA_dev_per_burst_interspike_interval: CCTE's Neural Network Formation Assay for Burst Interspike Interval, Shafer Lab (AID 2284044);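 further: mean spike spacing inside bursts as AUC over recordings on days 5 7 9 12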;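 on AC50: potency for a decrease of within-burst interspike interval below DMSO level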
Outline: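 Primary rat cortical neurons on 48-well MEA plates, exposed from day 0 through day 12, treatment renewed at DIV 5 and 9. Within-burst interspike interval recorded days 5, 7, 9, 12, well-averaged, summarised as AUC; negative fit versus DMSO.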

[4] = CCTE_Shafer_MEA_dev_burst_duration_mean: CCTE's Neural Network Formation Assay for Mean Burst Duration, Shafer Lab (AID 2284045);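 on AC50: curve fitted for loss meaning shorter burst duration than DMSO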
Outline: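 Read-out: average first-to-last-spike interval within single-electrode bursts, averaged over bursting electrodes per well, then summarised as area under the curve across days 5, 7, 9 and 12. Developing rat cortical networks were exposed from day 0.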

[5] = CCTE_Shafer_MEA_dev_interburst_interval_mean: CCTE's Neural Network Formation Assay for Mean Interburst Interval, Shafer Lab (AID 2284046);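 further: well-mean interburst interval of bursting electrodes as AUC over four recording days; curve fitted for decrease in interburst interval relative to DMSO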
Outline: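 Primary rat cortical neurons on PEI-coated 48-well MEA plates (laminin added with cells at plating) (16 electrodes/well), exposed from plating day 0 with renewal at DIV 5 and 9. Mean inter-burst interval averaged over bursting electrodes, AUC across days 5, 7, 9, 12; DMSO baseline.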

[6] = CCTE_Shafer_MEA_dev_inter_network_spike_interval_mean: CCTE's Neural Network Formation Assay for Mean Inter-network Spike Interval, Shafer Lab (AID 2284047);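 on AC50: potency for a decrease in mean inter-network spike interval below DMSO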
Outline: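 Mean time between consecutive network-spike peaks, recorded extracellularly (adaptive spike detection) on DIV 5, 7, 9 and 12, summarized as trapezoidal AUC. Rat cortical cultures on MEAs dosed continuously days 0–12, re-dosed at feeds; loss-of-signal fit relative to DMSO.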

[7] = CCTE_Shafer_MEA_dev_network_spike_number: CCTE's Neural Network Formation Assay for Number of Network Spikes, Shafer Lab (AID 2284048);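 further: synchronized bursts across electrodes counted on days 5 7 9 12 and integrated as AUC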;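 on AC50: fit as a loss of signal meaning fewer network spikes than DMSO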
Outline: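 Developing networks of primary rat cortical neurons are treated over 12 days starting at plating, with media and compound fully replaced on DIV 5 and 9. Network spike counts from four recording days are integrated as trapezoidal AUC.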

[8] = CCTE_Shafer_MEA_dev_network_spike_peak: CCTE's Neural Network Formation Assay for Mean Number of Electrodes in Network Spike, Shafer Lab (AID 2284049);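 on AC50: fitted for loss of signal meaning fewer electrodes in network spikes than DMSO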
Outline: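 Rat cortical primary culture, 1.5 x 10^5 cells/well, 48-well MEA (16 electrodes/well). Dosing day 0 through DIV 12, full media/compound exchange DIV 5, 9. AxIS adaptive spike detection; AUC over days 5/7/9/12; loss-of-signal vs DMSO.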

[9] = CCTE_Shafer_MEA_dev_spike_duration_mean: CCTE's Neural Network Formation Assay for Mean Spike Duration, Shafer Lab (AID 2284051);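 further: mean network spike duration pooled as area under curve over DIV 5 to 12 recordings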;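 on AC50: potency for a decrease in mean network spike duration versus DMSO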
Outline: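 Spontaneous activity was recorded on days 5, 7, 9 and 12 from rat cortical cultures grown on microelectrode arrays and dosed continuously from day 0, with media and compound renewed after the DIV 5 and 9 recordings. Network-spike duration was collapsed by area under the curve.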

[10] = CCTE_Shafer_MEA_dev_network_spike_duration_std: CCTE's Neural Network Formation Assay for Standard Deviation of Network Spike Duration, Shafer Lab (AID 2284052);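 further: hits are decreases in network spike duration SD versus DMSO vehicle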
Outline: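 Network spike duration variability was collapsed across recordings on days 5, 7, 9 and 12 by trapezoidal area-under-curve and fitted downward against DMSO. Cultures were rat cortical neurons on PEI-coated MEA plates, dosed continuously from plating, refed with compound DIV 5/9.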

[11] = CCTE_Shafer_MEA_dev_per_network_spike_spike_number_mean: CCTE's Neural Network Formation Assay for Mean Number of Spikes in a Network Spike, Shafer Lab (AID 2284053);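 on AC50: fitted as decrease in spikes per network spike relative to DMSO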
Outline: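 Mean spike count within each network spike, taken in a 0.05 s window at its peak, was recorded on days 5, 7, 9 and 12 and integrated as trapezoidal area under the curve. Rat cortical cultures on MEA plates received continuous compound from day 0, refreshed at medium changes on DIV 5 and 9.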

[12] = CCTE_Shafer_MEA_dev_per_network_spike_spike_percent: CCTE's Neural Network Formation Assay for Percent of Spikes in a Network Spike, Shafer Lab (AID 2284054)
Outline: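 Rat primary cortical cultures, 1.5 x 10^5 cells/well on MEA. Continuous compound exposure d0–12, medium/compound renewed DIV 5, 9. Network-spike spike % (0.05 s peak window), AUC over 4 recordings, DMSO baseline.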

[13] = CCTE_Shafer_MEA_dev_LDH: CCTE's Lactate Dehydrogenase Assay for Cytotoxicity in the Neural Network Formation Assay, Shafer Lab (AID 2284068; active means hit-call score of the fitted dose curve at least 0.9, where 1 is the maximum;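 further: exposure for twelve days from plating with re-dosing on DIV 5 and 9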)
Outline: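 Primary rat cortical neurons were cultured on PEI-coated MEA plates and exposed from plating through day 12, with compound renewed at medium changes on DIV 5 and 9. LDH activity was read spectrophotometrically; loss of signal versus DMSO indicates reduced viability.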

[14] = CCTE_Shafer_MEA_acute_AB: CCTE's Alamar Blue Assay for Cytotoxicity in the Neural Acute Assay, Shafer Lab (AID 2284069; active means hit-call score of the fitted dose curve at least 0.9, where 1 is the maximum;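 further: active compounds lower the viability signal compared with DMSO wells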)
Outline: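 Resazurin reduction (CellTiter Blue, 1:6 in fresh medium) read at ex 544/em 590 nm marks viability loss relative to DMSO. Cells: primary rat cortical neuron networks on microelectrode arrays, treated after baseline recording at 13 or 15 days in vitro.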

[15] = CCTE_Shafer_MEA_dev_AB: CCTE's Alamar Blue Assay for Cytotoxicity in the Neural Network Formation Assay, Shafer Lab (AID 2284083; active means hit-call score of the fitted dose curve at least 0.9, where 1 is the maximum;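 further: resazurin reduction fluorescence as viability of cultured neurons; twelve days of exposure from plating with re-dosing on DIV 5 and 9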)
Outline: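 Resazurin fluorescence, relative to DMSO, gauges viability after twelve days of exposure that began at plating of rat cortical neurons (1.5 x 10^5 cells/well, 48-well MEA); treatment renewed with full medium exchange on DIV 5 and 9.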

[16] = CCTE_Shafer_MEA_acute_LDH: CCTE's Lactate Dehydrogenase Assay for Cytotoxicity in the Neural Acute Assay, Shafer Lab (AID 2284086; active means hit-call score of the fitted dose curve at least 0.9, where 1 is the maximum;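 further: active means LDH release rises above DMSO vehicle level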)
Outline: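 Primary rat cortical neurons on 48-well MEA plates, treated on day 13 or 15 post-plating. After the 40-min recording with compound, medium LDH release was read by absorbance at 490 nm. Gain of signal was fitted against DMSO negative control.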

[17] = UKN5_HCS_SBAD2_cell_viability: Viability Assessment in the University of Konstanz (UKN) Leist Lab Neurite Outgrowth Assay in human iPSC-derived immature Dorsal Root Ganglia Neurons (UKN5) (AID 2284056)
Outline: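 iPSC-derived immature peripheral neurons (SBAD2) seeded on Matrigel with CHIR99021, SU5402 and DAPT, dosed 1 h later for 24 h. Viability from Hoechst H-33342 and calcein-AM live staining, high-content imaging; bidirectional fit versus DMSO.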

[18] = UKN5_HCS_SBAD2_neurite_outgrowth: University of Konstanz (UKN) Leist Lab Neurite Outgrowth Assay in human iPSC-derived immature Dorsal Root Ganglia Neurons (UKN5) (AID 2284070); details: actives raise or lower the signal
Outline: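 Human iPSC-derived immature DRG neurons (SBAD2) on Matrigel with CHIR99021 (1.5 uM), SU5402 (5 uM), DAPT (5 uM); compounds added 1 h post-seeding for 24 h. Calcein-AM neurite area imaged; bidirectional fit vs DMSO.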

[19] = test system: DIO2 (gene 1734); assay: CCTE_GLTED_hDIO2: CCTE's human Deiodinase 2 (DIO2) Inhibition Assay, Great Lakes Toxicology and Ecology Division (GLTED) Lab (AID 2284050; active means hit-call score of the fitted dose curve at least 0.9, where 1 is the maximum)
Outline: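 Cell-free human DIO2 enzyme was incubated with test chemical for 3 h; iodide liberated from substrate was then quantified by the Sandell-Kolthoff reaction (absorbance), run in triplicate. Loss of signal versus DMSO baseline indicated inhibition.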

[20] = test system: DIO3 (gene 1735); assay: CCTE_GLTED_hDIO3: CCTE's human Deiodinase 3 (DIO3) Inhibition Assay, Great Lakes Toxicology and Ecology Division (GLTED) Lab (AID 2284055; active means hit-call score of the fitted dose curve at least 0.9, where 1 is the maximum;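 further: potency is for inhibition seen as loss of released iodide signal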)
Outline: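 Cell-free assay with human DIO3 enzyme produced by adenovirus expression; enzyme incubated with test chemical for 3 hours. Liberated iodide then measured by Sandell-Kolthoff absorbance; loss of signal versus DMSO baseline indicates inhibition, run in triplicate.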

Measured: AC50

CC(C)(C)C(O)(CCc1ccc(Cl)cc1)Cn1cncn1 (stereo unspecified)
inactive: [1] | [3] | [4] | [5] | [6] | [10] | [12] | [13] | [14] | [15] | [16]
active: [2] 5.5 µM | [7] 801 nM | [8] 15 µM | [9] 15 µM | [11] 15 µM

OCCOCCO
inactive: [1] | [2] | [3] | [4] | [5] | [7] | [8] | [9] | [10] | [11] | [12]
active: [6] 24500 nM

CC(C)(O)c1cnn2c(-c3ccc(F)c(-c4c(F)cccc4C#N)c3)cnc2n1
active: [2] 1.98 µM | [8] 1.98 µM | [9] 1.98 µM | [12] 10 µM
inactive: [1] | [3] | [4] | [5] | [6] | [7] | [10] | [11] | [14] | [15] | [16]

CCC[CH2][Sn]([Cl])([CH2]CCC)[CH2]CCC
active: [1] 0.043 µM | [2] 0.0406 µM | [3] 39.2 nM | [4] 30.2 nM | [5] 0.0762 µM | [6] 76.9 nM | [7] 56.5 nM | [8] 0.0754 µM | [9] 0.0303 µM | [10] 13.8 nM | [11] 0.0632 µM | [12] 0.0777 µM | [17] 306 nM | [13] 0.0843 µM | [14] 1.92 µM and 3.06 µM | [18] 109 nM | [15] 81.4 nM | [16] 29.7 µM and 15 µM

Cc1ccc(N)c(N)c1
inactive: [14] | [16]

CCN(CC)CCO
inactive: [14] | [16]

ClC1=C(Cl)[C@]2(Cl)[C@H]3[C@H]([C@@H]4C=C[C@H]3C4)[C@@]1(Cl)C2(Cl)Cl
active: [1] 5.95 µM | [2] 7.53 µM | [3] 6260 nM | [4] 3950 nM | [5] 7.62 µM | [7] 7560 nM | [8] 5.55 µM | [9] 5.79 µM | [11] 1.98 µM | [12] 7.67 µM | [13] 6.69 µM | [15] 7930 nM
inactive: [6] | [10] | [16]

C[C@]12C=CC3=C4CCC(=O)C=C4CC[C@H]3[C@@H]1CC[C@@H]2O
active: [19] 100000 nM | [20] 23500 nM

N#CC(Br)Br
inactive: [14] | [16]

CCN(CC)N=O
inactive: [14]

c1ccc(N=Nc2ccccc2)cc1
inactive: [14] | [16]

CNC(=O)Oc1cccc2c1OC(C)(C)C2
inactive: [1] | [3] | [4] | [5] | [6] | [7] | [10] | [11] | [12] | [13] | [15]
active: [2] 15 µM and 76.8 µM | [8] 10 µM and 49.6 µM | [9] 10 µM and 49.6 µM | [11] 49.6 µM | [13] 49.6 µM | [15] 49600 nM

C1=Cc2cccc3cccc1c23
inactive: [1] | [2] | [3] | [4] | [5] | [6] | [7] | [8] | [9] | [10] | [11] | [12] | [13] | [15]

CCC(C)c1ccc(O)cc1 (stereo unspecified)
inactive: [14] | [16]

O=[N+]([O-])c1ccc(Oc2ccc(Cl)cc2Cl)cc1
inactive: [14]

ClC1=C(Cl)C2(Cl)C3C(Cl)C=CC3C1(Cl)C2(Cl)Cl (stereo unspecified)
inactive: [3] | [4] | [6] | [7] | [14] | [16]
active: [1] 2.74 µM | [2] 2.35 µM | [5] 2.32 µM | [8] 4.19 µM | [9] 4.2 µM | [10] 744 nM | [11] 2.98 µM | [12] 1.4 µM | [13] 2.98 µM | [15] 937 nM

Clc1ccc(C(c2ccc(Cl)cc2)C(Cl)(Cl)Cl)cc1
active: [1] 7.69 µM and 6.09 µM | [2] 3.96 µM and 6.35 µM | [3] 7.74 µM and 9.33 µM | [5] 7.67 µM and 9 µM | [7] 2.58 µM and 2.86 µM | [8] 3.55 µM and 6.68 µM | [9] 2.62 µM and 8.54 µM | [10] 1.98 µM and 8.91 µM | [11] 6.95 µM and 5.75 µM | [12] 3.02 µM and 4.15 µM | [13] 4.07 µM and 6.5 µM | [15] 3.88 µM and 8.94 µM
inactive: [4] | [6] | [14] | [16]

C[N+](C)(C)CC1CO1 (stereo unspecified)
inactive: [14] | [16]

Nc1cc(Cl)cc(C(=O)O)c1Cl
inactive: [1] | [2] | [3] | [4] | [5] | [6] | [7] | [8] | [9] | [10] | [11] | [12] | [13]

c1ccc(NNc2ccccc2)cc1
inactive: [14]

O=C(N[C@H](c1ccccc1)[C@@H]1CN2CCC1CC2)c1c(Cl)ccc(C(F)(F)F)c1Cl
inactive: [14] | [16]

— PubChem BioAssay (EPA / NIEHS)
